± gives the standard deviation of the averaged measurements.
How the values were obtained:
Experiment in all cases: promoter activity interaction Z-score (Lux/OD deviation from empty-vector control); higher = stronger promoter induction by the compound
[1] = system: E. coli BW25113 acrABp lux reporter
Outline: (§1)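 Every compound was given at four 1:2 dilutions, in biological duplicates, to E. coli BW25113 carrying low-copy luxCDABE promoter reporters in wild-type or single-gene deletion backgrounds. Growth in 40 µl LB Lennox in 384-well plates at 37°C was followed by OD600 and luminescence readings every 30 min for 12 h, integrated over 0–8 h for wild type and 1–9 h for deletion strains, with wells below 10% of the median growth value excluded. Scores are Z-transformed residuals of growth-normalised luminescence fitted against a control.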

[2] = system: E. coli BW25113 marRABp lux reporter
Outline: as §1

[3] = system: E. coli BW25113 micFp lux reporter
Outline: as §1

[4] = system: E. coli BW25113 ompFp lux reporter
Outline: as §1

[5] = system: E. coli BW25113 robp lux reporter
Outline: as §1

[6] = system: E. coli BW25113 soxSp lux reporter
Outline: as §1

[7] = system: E. coli BW25113 tolCp lux reporter
Outline: as §1

[8] = 2.4 µg/ml, genetic background: wild type
[9] = 2.4 µg/ml, genetic background: ΔmarA
[10] = 2.4 µg/ml, genetic background: Δrob
[11] = 2.4 µg/ml, genetic background: ΔsoxS
[12] = 4.8 µg/ml, genetic background: wild type
[13] = 4.8 µg/ml, genetic background: ΔmarA
[14] = 4.8 µg/ml, genetic background: Δrob
[15] = 4.8 µg/ml, genetic background: ΔsoxS
[16] = 9.5 µg/ml, genetic background: wild type
[17] = 9.5 µg/ml, genetic background: ΔmarA
[18] = 9.5 µg/ml, genetic background: Δrob
[19] = 9.5 µg/ml, genetic background: ΔsoxS
[20] = 19 µg/ml, genetic background: wild type
[21] = 19 µg/ml, genetic background: ΔmarA
[22] = 19 µg/ml, genetic background: Δrob
[23] = 19 µg/ml, genetic background: ΔsoxS

CO[C@@H]1[C@@H](OC(N)=O)[C@@H](O)[C@H](Oc2ccc3c(O)c(NC(=O)c4ccc(O)c(CC=C(C)C)c4)c(=O)oc3c2C)OC1(C)C [Novobiocin]
promoter activity interaction Z-score [1, 8]: 0.244 ± 0.011
promoter activity interaction Z-score [1, 9]: -0.347 ± 1.3
promoter activity interaction Z-score [1, 10]: 0.848 ± 0.4
promoter activity interaction Z-score [1, 11]: 0.546 ± 0.036
promoter activity interaction Z-score [1, 12]: 0.442 ± 0.43
promoter activity interaction Z-score [1, 13]: 0.136 ± 0.95
promoter activity interaction Z-score [1, 14]: 1.49 ± 0.32
promoter activity interaction Z-score [1, 15]: 0.39 ± 0.16
promoter activity interaction Z-score [1, 16]: 0.927 ± 0.17
promoter activity interaction Z-score [1, 17]: -0.164 ± 0.91
promoter activity interaction Z-score [1, 18]: 1.06 ± 0.42
promoter activity interaction Z-score [1, 19]: 1.16 ± 0.38
promoter activity interaction Z-score [1, 20]: 2.99 ± 1.6
promoter activity interaction Z-score [1, 21]: 0.0115
promoter activity interaction Z-score [1, 22]: 10.3 ± 1.3
promoter activity interaction Z-score [1, 23]: 4.62 ± 1.6
promoter activity interaction Z-score [2, 8]: -0.221 ± 0.081
promoter activity interaction Z-score [2, 9]: -0.11 ± 0.13
promoter activity interaction Z-score [2, 10]: 0.0782 ± 0.013
promoter activity interaction Z-score [2, 11]: -0.0478 ± 0.0032
promoter activity interaction Z-score [2, 12]: 0.022 ± 0.23
promoter activity interaction Z-score [2, 13]: 0.415 ± 0.36
promoter activity interaction Z-score [2, 14]: -0.164 ± 0.31
promoter activity interaction Z-score [2, 15]: -0.107 ± 0.12
promoter activity interaction Z-score [2, 16]: -0.297 ± 0.13
promoter activity interaction Z-score [2, 17]: 0.318 ± 0.33
promoter activity interaction Z-score [2, 18]: -0.282 ± 0.11
promoter activity interaction Z-score [2, 19]: -0.114 ± 0.18
promoter activity interaction Z-score [2, 20]: 1.2 ± 0.98
promoter activity interaction Z-score [2, 21]: 5.2 ± 2.7
promoter activity interaction Z-score [2, 22]: 0.0504 ± 0.67
promoter activity interaction Z-score [2, 23]: 1.48 ± 0.89
promoter activity interaction Z-score [3, 8]: -0.408 ± 0.09
promoter activity interaction Z-score [3, 9]: 0.0296 ± 0.17
promoter activity interaction Z-score [3, 10]: 0.145 ± 0.073
promoter activity interaction Z-score [3, 11]: -0.147 ± 0.056
promoter activity interaction Z-score [3, 12]: 0.134 ± 0.14
promoter activity interaction Z-score [3, 13]: 0.213 ± 0.017
promoter activity interaction Z-score [3, 14]: 0.0635 ± 0.05
promoter activity interaction Z-score [3, 15]: -0.119 ± 0.12
promoter activity interaction Z-score [3, 16]: 0.284 ± 0.49
promoter activity interaction Z-score [3, 17]: 0.421 ± 0.17
promoter activity interaction Z-score [3, 18]: 0.245 ± 0.24
promoter activity interaction Z-score [3, 19]: 0.14 ± 0.16
promoter activity interaction Z-score [3, 20]: 1.5406 ± 0.00073
promoter activity interaction Z-score [3, 21]: 0.113 ± 0.18
promoter activity interaction Z-score [3, 22]: -0.174 ± 0.2
promoter activity interaction Z-score [3, 23]: 1.4 ± 0.62
promoter activity interaction Z-score [4, 8]: 0.0673 ± 0.21
promoter activity interaction Z-score [4, 9]: -0.291 ± 0.042
promoter activity interaction Z-score [4, 10]: 0.21 ± 0.083
promoter activity interaction Z-score [4, 11]: -0.226 ± 0.19
promoter activity interaction Z-score [4, 12]: 0.318 ± 0.29
promoter activity interaction Z-score [4, 13]: -0.339 ± 0.52
promoter activity interaction Z-score [4, 14]: 0.165 ± 0.0019
promoter activity interaction Z-score [4, 15]: 0.0876 ± 0.53
promoter activity interaction Z-score [4, 16]: -0.446 ± 0.54
promoter activity interaction Z-score [4, 17]: -1.53 ± 0.12
promoter activity interaction Z-score [4, 18]: -1.13 ± 0.89
promoter activity interaction Z-score [4, 19]: -0.424 ± 0.61
promoter activity interaction Z-score [4, 20]: -1.63 ± 0.2
promoter activity interaction Z-score [4, 21]: -1.87 ± 0.17
promoter activity interaction Z-score [4, 22]: -2.05 ± 0.56
promoter activity interaction Z-score [4, 23]: -1.87 ± 0.47
promoter activity interaction Z-score [5, 8]: 0.51 ± 0.35
promoter activity interaction Z-score [5, 9]: 0.679 ± 0.23
promoter activity interaction Z-score [5, 10]: 1.25 ± 0.25
promoter activity interaction Z-score [5, 11]: 0.985 ± 1.4
promoter activity interaction Z-score [5, 12]: 1.19 ± 0.16
promoter activity interaction Z-score [5, 13]: 1.57 ± 0.17
promoter activity interaction Z-score [5, 14]: 1.21 ± 0.23
promoter activity interaction Z-score [5, 15]: 1.76 ± 1.1
promoter activity interaction Z-score [5, 16]: 0.92 ± 0.12
promoter activity interaction Z-score [5, 17]: 1.41 ± 0.34
promoter activity interaction Z-score [5, 18]: 1.08 ± 0.13
promoter activity interaction Z-score [5, 19]: 1.88 ± 0.47
promoter activity interaction Z-score [5, 20]: 2.49 ± 0.18
promoter activity interaction Z-score [5, 21]: 2.71 ± 1.5
promoter activity interaction Z-score [5, 22]: 2.7 ± 1.2
promoter activity interaction Z-score [5, 23]: 2.56 ± 1.5
promoter activity interaction Z-score [6, 8]: -0.136 ± 0.025
promoter activity interaction Z-score [6, 9]: -0.0396 ± 0.014
promoter activity interaction Z-score [6, 10]: 0.132 ± 0.012
promoter activity interaction Z-score [6, 11]: -0.0347 ± 0.41
promoter activity interaction Z-score [6, 12]: 0.0479 ± 0.082
promoter activity interaction Z-score [6, 13]: -0.0499 ± 0.0013
promoter activity interaction Z-score [6, 14]: 0.0442 ± 0.016
promoter activity interaction Z-score [6, 15]: 0.0803 ± 0.2
promoter activity interaction Z-score [6, 16]: -0.193 ± 0.16
promoter activity interaction Z-score [6, 17]: -0.125 ± 0.18
promoter activity interaction Z-score [6, 18]: 0.00176 ± 0.065
promoter activity interaction Z-score [6, 19]: 0.0899 ± 0.22
promoter activity interaction Z-score [6, 20]: -0.00867 ± 0.13
promoter activity interaction Z-score [6, 21]: -0.000878 ± 0.32
promoter activity interaction Z-score [6, 22]: -0.0162 ± 0.056
promoter activity interaction Z-score [6, 23]: 0.304 ± 0.35
promoter activity interaction Z-score [7, 8]: 0.183 ± 0.43
promoter activity interaction Z-score [7, 9]: 0.192 ± 0.74
promoter activity interaction Z-score [7, 10]: 0.95 ± 0.16
promoter activity interaction Z-score [7, 11]: -0.793 ± 0.74
promoter activity interaction Z-score [7, 12]: 0.878 ± 0.85
promoter activity interaction Z-score [7, 13]: 1.47 ± 0.72
promoter activity interaction Z-score [7, 14]: 0.512 ± 0.0012
promoter activity interaction Z-score [7, 15]: 0.453 ± 0.65
promoter activity interaction Z-score [7, 16]: 0.713 ± 0.2
promoter activity interaction Z-score [7, 17]: 1.93 ± 0.4
promoter activity interaction Z-score [7, 18]: 1.26 ± 0.14
promoter activity interaction Z-score [7, 19]: 0.497 ± 0.4
promoter activity interaction Z-score [7, 20]: 1.73 ± 1.4
promoter activity interaction Z-score [7, 21]: 0.8 ± 2.4
promoter activity interaction Z-score [7, 22]: 2.44 ± 0.49
promoter activity interaction Z-score [7, 23]: 2 ± 0.17
